Where “and” joins values, the source holds several entries; their conditions need not be identical. Equal entries are not always repeated. Out of some 16,000 compounds screened, about 2,600 (16%) were called active. Roughly 20% stayed inconclusive and do not appear here. The call rests on the fitted dose curve; in most records, active means well fitted curve in the direction sought with a large enough effect; inconclusive means small, poorly fitted or top-dose-only effect, or effect the other way; inactive means no such curve, though single readings can be large or run the other way. Only a sample is shown. Square brackets hold non-standard residues; d marks the D form. Peptide text beside a SMILES is read from it.

AC50 and activity, negative = inhibition data for 85 molecules are collected here from PubChem BioAssay AID1851 (National Center for Advancing Translational Sciences (NCATS), 2009).
On the % scale 0 is the no-effect control and ±100 the full control effect.

Cytochrome P450 2D6 (Homo sapiens), sequence (P10635 whole entry, looked up): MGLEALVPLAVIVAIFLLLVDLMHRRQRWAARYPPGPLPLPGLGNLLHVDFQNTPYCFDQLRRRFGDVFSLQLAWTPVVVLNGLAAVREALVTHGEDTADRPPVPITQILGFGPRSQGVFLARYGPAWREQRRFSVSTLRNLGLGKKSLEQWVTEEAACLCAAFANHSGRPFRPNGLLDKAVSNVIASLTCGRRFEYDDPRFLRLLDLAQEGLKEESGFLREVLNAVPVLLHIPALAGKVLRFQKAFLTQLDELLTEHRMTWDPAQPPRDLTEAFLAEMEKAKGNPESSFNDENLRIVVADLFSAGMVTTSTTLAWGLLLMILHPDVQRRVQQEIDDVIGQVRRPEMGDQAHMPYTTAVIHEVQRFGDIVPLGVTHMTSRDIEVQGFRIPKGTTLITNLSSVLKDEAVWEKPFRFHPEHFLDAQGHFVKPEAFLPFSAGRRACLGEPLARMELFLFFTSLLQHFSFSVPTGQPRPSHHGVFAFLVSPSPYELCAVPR

This experiment has as its target Cytochrome P450 2D6 (Homo sapiens) (UniProt P10635). Nature of the experiment: Cytochrome panel assay with activity outcomes. Particulars: recombinant CYP, pro-luciferin dealkylation, luminescence, p450-cyp2d6; series mostly up to 57.1 µM.
Consider `Nc1c(N=Nc2cccc(Cl)c2)c(=O)[nH]n1-c1ccccc1`, for which the AC50 (usually the concentration at which the activity in the assay is half-maximal) is “inactive”.

For the molecule `Clc1ccccc1-c1ccc2ncnc(NCCN3CCOCC3)c2c1`, the AC50 is 10 µM (active).

As for `O=C(O)/C=C\C=C/c1ccc2c(c1)OCO2`, the activity, negative = inhibition is -10.2% [at 11.4 µM] (inactive).

Turning to `Cc1cccc(C)c1NC(=O)C(c1ccccc1)N1CCC1=O` (stereo not given), the AC50 entry was “inactive”.

As for `C[C@@H]1O[C@@H](O)[C@@H](O)[C@H](O)[C@H]1O`, the activity, negative = inhibition was -0.841% [at 11.4 µM] (inactive).

As for `O=C1c2c(O)cc(O)cc2O[C@@H](c2ccc(O)c(O)c2)[C@H]1O`, the AC50 result was “inactive”.

As for `O=C1C[C@@H](O)[C@@H](O)[C@H]2[C@@H]3C(=O)N(C4CCCCC4)C(=O)[C@@H]3CC[C@H]12`, the activity, negative = inhibition was 9.04% [at 11.4 µM] (inactive) and 6.81% [at 11.4 µM] (inactive) and 7.19% [at 11.4 µM] (inactive).

On to `CC[C@@H]1CC(=O)N(SC[C@H](N)C(=O)O)C1=O`, for which the activity, negative = inhibition was 7.85% [at 11.4 µM] (inactive).

As for `CCc1ccc(C(=O)COC(=O)c2cccc(N3C(=O)c4c(C)nc5ccccc5c4C3=O)c2)cc1`, the AC50 result is “inactive”.

Regarding `C[C@@H]1OC2C3=C(C(=O)[C@H]4O[C@@H]4[C@H]3O)[C@@H]1[C@H]1[C@H](C)OC=C3[C@H](O)[C@H]4O[C@H]4/C(=N\OCc4ccccc4)[C@@]321`, the activity, negative = inhibition is 3.22% [at 11.4 µM] (inactive).

Regarding `COc1ccc(CNc2nc3nc4c(c(=O)n3[nH]2)CCC4)cc1`, the AC50 entry was “inactive”.

For `O=C1CCCC=C1[C@H](CCc1ccccc1)OC(=O)c1ccc(Br)cc1`, the activity, negative = inhibition was -4.24% [at 11.4 µM] (inactive).

For `NCCS`, the AC50 entry is “inactive”.

As for `Cc1onc(-c2c(F)cccc2Cl)c1C(=O)N[C@H]1C(=O)N2[C@H]1SC(C)(C)[C@H]2C(=O)O`, the AC50 result is “inactive”.

On to `COc1ccc(-c2cc(C(=O)O)c3c(C)nn(-c4ccccn4)c3n2)cc1`, for which the AC50 entry was “inactive”.

Regarding `Cc1ccc(C(=O)NC(=S)NCC2CCCO2)cc1` (stereo not given), the AC50 result is “inactive”.

With `CS(=O)(=O)Nc1cccc(-c2ccc3ncnc(NCCN4CCOCC4)c3c2)c1`, the AC50 entry was “inactive”.

On to `C[C@H]1C[C@H]2[C@H]3CCC4=CC(=O)C=C[C@@]4(C)[C@]3(F)[C@H](O)C[C@]2(C)[C@@]1(O)C(=O)COP(=O)(O)O`, for which the activity, negative = inhibition was 2.95% [at 11.4 µM] (inactive).

On to `CC1CN(C(=O)CN2C(=O)NC3(CCCCCC3)C2=O)CC(C)O1` (stereo not given), for which the AC50 entry was “inactive”.

For `C[C@@H](Cc1ccccc1)Nc1ncnc2c1ncn2[C@@H]1O[C@@H](CO)[C@H](O)[C@@H]1O`, the AC50 result was “inactive”.

`Cn1c(=O)c2c(ncn2CC(COCc2ccccc2Cl)OCc2ccccc2Cl)n(C)c1=O` (stereo not given): the AC50 is 15.8 µM (active).

On to `Cc1cccc(C)c1NC(=O)C(c1ccc(Cl)cc1Cl)N1CCCCC1` (stereo not given), for which the half-maximal activity concentration (AC50) is 10 µM (active).

In the case of `C/C(=N\NC(=O)c1[nH]c2c([N+](=O)[O-])cc(C)cc2c1-c1ccccc1)c1cccnc1`, the AC50 result is “inactive”.

With `COCCn1c(=O)c(-c2cc(F)cc(F)c2)nc2cnc(OC)nc21`, the AC50 result is “inactive”.

As to `COc1ccc(N2CCN(C(=S)Nc3cc(C)ccc3C)CC2)cc1`, the AC50 entry was “inactive”.

With `Cc1ccc(C2NC(c3ccc(C)cc3)C(C)C(=NO)C2C)cc1` (stereo not given), the AC50 was 0.562 µM (active).

For `C=CCN1CCN(c2nc3ccccc3nc2C#N)CC1`, the half-maximal activity concentration (AC50) was 1.26 µM (active).

Regarding `O=C(NCCCN1CCN(Cc2ccccc2)CC1)C1CCN(S(=O)(=O)N2CCCC2)CC1`, the AC50 was 3.98 µM (active).

For `O=c1c(-c2ccc(Cl)cc2)nc2cnc(N3CCOCC3)nc2n1C1CC1`, the AC50 entry was “inactive”.

Consider `COCCn1c(=O)c(-c2ccccc2)nc2cnc(OC)nc21`, for which the AC50 result is “inactive”.

As for `C=CCn1c(=O)c2c(nc(Br)n2Cc2ccccc2Cl)n(C)c1=O`, the AC50 entry is “inactive”.

Regarding `COCC(=O)N1CCC[C@@]2(CCN(Cc3ccc(C#N)cc3)C2)C1`, the AC50 entry is “inactive”.

With `Cn1cccc1C(=O)N1CCC2(CCN(Cc3ccncc3)CC2)CC1`, the AC50 result is “inactive”.

Take `CCCNC(=O)CC(NS(=O)(=O)c1ccc(Cl)cc1)c1ccco1` (stereo not given): the AC50 was 1.41 µM (active).

Regarding `Cn1c(CN2CCOCC2)nnc1SCc1ccccc1`, the AC50 result is “inactive”.

In the case of `Nc1ncnc2c1nc(-c1ccccc1)n2[C@H]1O[C@@H](CO)[C@@H](O)[C@H]1O`, the activity, negative = inhibition is 11.6% [at 11.4 µM] (inactive).

For the molecule `CC1(C)Oc2ccc(NC(=O)c3ccco3)cc2O1`, the AC50 entry is “inactive”.

For the molecule `C=C(Br)CN(C)CC(=C)Br`, the activity, negative = inhibition is 9.77% [at 11.4 µM] (inactive).

As to `CC1(C(=O)CSc2nc3ccccc3s2)CCC(=O)O1` (stereo not given), the AC50 entry is “inactive”.

`O=C(c1ccccc1)[C@@H]1O[C@H]1c1ccc(-c2ccccc2)cc1`: the AC50 result is “inactive”.

On to `CC(Oc1ccc(Cl)cc1)C(=O)/C=C/N(C)C` (stereo not given), for which the AC50 entry is “inactive”.

Turning to `Cc1cccc(CS(=O)(=O)Cc2ccc(C(=O)NCc3ccco3)o2)c1`, the AC50 result was “inactive”.

For `CC(=O)/C(=N\N=C(N)N)c1ccccc1`, the activity, negative = inhibition is -4.42% [at 11.4 µM] (inactive).

Take `N[C@H](CO)C(=O)NCC(=O)O` (H-[dS]-Gly-OH): the activity, negative = inhibition is -2.94% [at 11.4 µM] (inactive).

Turning to `COc1ccc(-n2c(=O)c(-c3ccccc3)nc3cnc(N4CCOCC4)nc32)cc1`, the AC50 entry is “inactive”.

As for `O=C(c1ccc(Oc2ccc(C(F)(F)F)cn2)cc1)N1CCN(c2ccccc2)CC1`, the AC50 result is “inactive”.

Consider `COC(=O)[C@@]1(Cc2ccc(F)cc2)[C@H]2c3cc(C(=O)N4CCCC4)n(CCc4ccc(O)c(O)c4)c3C[C@H]2CN1C(=O)c1ccccc1`, for which the AC50 is 12.6 µM (active).

Consider `O=C1[C@H]2[C@H]3[C@H](O)[C@H](O)C/C(=N/OC[C@@H](O)COCc4ccco4)[C@@H]3CC[C@@H]2C(=O)N1C[C@@H]1CCCO1`, for which the activity, negative = inhibition is 3.77% [at 11.4 µM] (inactive).

`CC(C)(C)CC(=O)NC(=S)Nc1ccccc1C(F)(F)F`: the AC50 entry was “inactive”.

As to `CC(C)NC(=O)C(C)n1cccc1C(=O)c1ccccc1` (stereo not given), the AC50 result is “inactive”.

As for `COc1ccccc1C(=O)NC(=S)N1CCCc2ccccc21`, the AC50 entry was “inactive”.

Consider `COCCNc1ncnc2ccc(-c3ccoc3)cc12`, for which the AC50 result was “inactive”.

With `CCNc1ncc2nc(C)c(=O)n(CCc3ccccc3)c2n1`, the AC50 result was “inactive”.

On to `CC(=O)Nc1nnc(S(N)(=O)=O)s1`, for which the AC50 entry was “inactive”.

As for `CCCCNC(=O)NS(=O)(=O)c1ccc(C(=O)OC(C)C)o1`, the AC50 result was “inactive”.

With `O=c1c(-c2ccc(Cl)cc2)[n+]([O-])c2ccccc2n1OCc1ccccn1`, the AC50 result is “inactive”.

Take `O=C(O)c1ccc(Sc2nnnn2-c2ccccc2)c([N+](=O)[O-])c1`: the AC50 result is “inactive”.

As to `COc1cc(NC(=S)NC(=O)c2c(OC)cccc2OC)ccc1NC(=O)c1cccs1`, the AC50 entry was “inactive”.

Turning to `O=c1[nH]c(=S)c2[nH]c(=O)n(-c3ccccc3)c2[nH]1`, the activity, negative = inhibition was 7.71% [at 11.4 µM] (inactive).

On to `COc1ccc(-n2c(=O)c(-c3cccs3)nc3cncnc32)cc1`, for which the AC50 entry is “inactive”.

As to `Cn1c(COc2nnc(-c3ccc(Cl)cc3)c3ccccc23)nc2ccccc21`, the AC50 entry was “inactive”.

`C[C@]12CC[C@H]3c4ccc(O)cc4CC[C@@H]3[C@H]1CC[C@@H]2OC(=O)CCC1CCCC1`: the activity, negative = inhibition was 1.36% [at 11.4 µM] (inactive).

As for `COC(=O)c1ccccc1-c1ccc(/C=C2\C(=O)N(c3ccccc3)N=C2c2ccccc2)o1`, the AC50 entry is “inactive”.

Turning to `CC(C)C(=O)NCCn1ccc2ccccc21`, the AC50 result was “inactive”.

In the case of `Cc1ccc2nc(NC(=O)COC(=O)c3ccc(Br)o3)sc2c1`, the AC50 is 15.8 µM (active).

Turning to `C[N@@+]1(Cc2ccc(Cl)c(Cl)c2)CCC[C@@H]1c1ccc[n+](Cc2ccc(Cl)c(Cl)c2)c1`, the AC50 is 3.16 µM (active).

Regarding `COC(=O)/C=C\c1cc(O)ccc1O`, the AC50 entry is “inactive”.

In the case of `CC1CCCC(C)N1CC(O)COCC1COc2ccccc2O1` (stereo not given), the half-maximal activity concentration (AC50) was 1.78 µM (active).

Consider `CN(C)c1ncc2nc(-c3ccc(F)cc3)c(=O)n(C3CC3)c2n1`, for which the AC50 result was “inactive”.

As for `Cc1cccc(CNc2ncnc3ccc(-c4c(C)noc4C)cc23)c1`, the AC50 was 15.8 µM (active).

Turning to `COc1ccccc1-c1cncnc1NCc1cccc(C)c1`, the AC50 is 20 µM (active).

Consider `CC(C)OP(=O)(OC(C)C)C(NC(=O)c1ccc(Br)cc1)c1ccccc1` (stereo not given), for which the AC50 result is “inactive”.

Regarding `CN1CCN(c2ncc3nc(-c4cccs4)c(=O)n(Cc4cccs4)c3n2)CC1`, the AC50 result was “inactive”.

On to `CS(=O)(=O)N1CCC2(CCCN(C(c3ccccc3)c3ccccc3)C2)CC1`, for which the concentration at half-maximal activity (AC50) was 5.01 µM (active).

Take `CCn1c(SCC(=O)c2ccccc2)nnc1-c1cccs1`: the AC50 was 14.1 µM (active).

For the molecule `O=C1c2ccccc2CC[C@H]1CNCCc1ccc(O)cc1`, the AC50 was 0.398 µM (active).

With `Cc1cc(CC(=O)O)n(C)c1C(=O)c1ccc(Cl)cc1`, the activity, negative = inhibition was -4.31% [at 25.6 µM] (inactive).

In the case of `COc1cccc(NC(=O)CSc2nnc(CN3CCOCC3)n2C)c1`, the AC50 result was “inactive”.

For the molecule `Cc1nnc(S(=O)(=O)c2ccc(N=Nc3c(N)nc(N)nc3N)cc2)s1`, the activity, negative = inhibition was 18% [at 11.4 µM] (inactive).

With `CCC(C)C1NC(=S)N(C2CCCCC2)C1=O` (stereo not given), the AC50 entry was “inactive”.

As to `Cc1noc(NS(=O)(=O)c2ccc(N/C=C\C(=O)c3ccc4c(c3)OCO4)cc2)c1C`, the AC50 entry is “inactive”.

Consider `CCCCCc1nc2c(=O)[nH]c3ccccc3c2o1`, for which the AC50 entry is “inactive”.

Consider `Cc1cccc(CNc2ncnc3ccc(-c4cccc(C#N)c4)cc23)c1`, for which the AC50 result was “inactive”.

Take `CCNc1ncc2ncc(=O)n(Cc3cccs3)c2n1`: the AC50 was 12.6 µM (active).

Regarding `O=C1CCCc2ccccc2N1Cc1ccccc1Cl`, the AC50 result was “inactive”.
